In PubChem BioAssay (Tox21):
Results filed as inconclusive are left out. The source made the active and inactive calls. Unless noted, the call rests on the fitted dose curve; in most records, active means well fitted curve in the direction sought with a large enough effect in the repeat runs; inconclusive means weak or mixed curves; inactive means no such curve, though single readings can be large; an effect the other way counts as inactive or inconclusive.

Key:
[1] = qHTS assay to identify small molecule agonists of the hypoxia (HIF-1) signaling pathway - cell viability counter screen (AID 1224844; calls by dose curve; further: nearly all actives have a fitted effect of over 50% in size)
Outline: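 Cells (HRE-bla ME-180, 2,000 per well) sat 5 hrs at 37C, got compound for 17 hrs, were read for CCF4-AM FRET, and were finally lysed with CellTiter-Glo for a 30 min room-temperature luminescence read.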

[2] = qHTS assay to identify small molecule agonists of H2AX (AID 1224845; active means well fitted activation curve with a large enough effect in the signal ratio in the repeat runs, not every such curve was filed as active; the % refers to the signal ratio)
Outline: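 Wild-type CHO-K1 cells, plated overnight, exposed 3hr at 37C to 15 concentrations (0.76% DMSO final). Lysed, then HTRF anti-pH2AX (S139) cryptate and anti-H2AX-d2 antibodies, 24 hr room temperature; 665/620 nm emission read.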

[3] = qHTS assay to identify small molecule agonists of the hypoxia (HIF-1) signaling pathway (AID 1224846; active means well fitted activation curve with a large enough effect in the signal ratio in the repeat runs, not every such curve was filed as active; the % refers to the signal ratio)
Outline: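 A low-serum medium (0.5% dialyzed FBS) holding 2,000 HRE-bla ME-180 cells per well is preincubated for 5 hrs, dosed with compounds by pintool, and kept a further 17 hrs at 37C, 5% CO2 before CCF4-AM FRET detection of beta-lactamase.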

[4] = qHTS assay to identify small molecule agonists of H2AX - cell viability counter screen (AID 1224847; calls by dose curve; further: top concentration of the series differs between compounds; nearly all actives have a fitted effect of over 30% in size)
Outline: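 For this counter screen, overnight-attached CHO-K1 cells received test compounds (15 concentrations, 0.76% DMSO final); 3 hr later at 37C, CellTiter-Glo reagent was added and luminescence recorded after 30 min at room temperature.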

[5] = qHTS RealTime-Glo MT Cell Viability Assay in HepG2 cells - 24 hour (AID 1224867); further: nearly all actives have a fitted effect of over 50% in size
Outline: (§1)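 Compound treatment began 5 h after plating HepG2 cells (600/well) with NanoLuc luciferase and prosubstrate. Plates stayed at 37 C for 40 h; luminescence was captured at six time points, 0 h through 40 h.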

[6] = qHTS RealTime-Glo MT Cell Viability Assay in HEK293 cells - 32 hour (AID 1224868); further: top concentration of the series differs between compounds; nearly all actives have a fitted effect of over 50% in size
Outline: (§2)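 Quantitative high-throughput screen of the Tox21 10K library in HEK293: cells and RealTime-Glo reagents plated together, compound added at 5 h, luminescence monitored through 40 h at 37 C.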

[7] = A CellTox Green Cytotoxicity Assay to monitor cytotoxicity in HEK293 cells - 0 hour (AID 1224869); further: nearly all actives have a fitted effect of over 50% in size
Outline: (§3)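 Fluorescence intensity, read at 0, 8, 16, 24, 32 and 40 h of compound treatment, reflected dye binding to DNA of dead HEK293 cells; compounds (23 nL, DMSO) were added 5 h after plating cells with reagent.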

[8] = qHTS RealTime-Glo MT Cell Viability Assay in HepG2 cells - 40 hour (AID 1224870); further: nearly all actives have a fitted effect of over 50% in size
Outline: (§4)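 HepG2 cells (600/well) mixed with RealTime-Glo MT reagent, settled 5 h at 37 C/5% CO2 before compound addition. Nonlytic NanoLuc luminescence from viable-cell prosubstrate reduction read repeatedly during 40 h treatment at 37 C.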

[9] = A CellTox Green Cytotoxicity Assay to monitor cytotoxicity in HEK293 cells - 40 hour (AID 1224871); further: nearly all actives have a fitted effect of over 45% in size; further: potency means the concentration at half of the fitted maximal effect
Outline: as §3

[10] = qHTS RealTime-Glo MT Cell Viability Assay in HEK293 cells - 16 hour (AID 1224872)
Outline: as §2

[11] = qHTS RealTime-Glo MT Cell Viability Assay in HepG2 cells - 8 hour (AID 1224873); further: nearly all actives have a fitted effect of over 55% in size
Outline: as §4

[12] = A CellTox Green Cytotoxicity Assay to monitor cytotoxicity in HEK293 cells - 24 hour (AID 1224875); further: series mostly up to about 77 µM; nearly all actives have a fitted effect of over 45% in size
Outline: as §3

[13] = A CellTox Green Cytotoxicity Assay to monitor cytotoxicity in HepG2 cells - 16 hour (AID 1224876); further: nearly all actives have a fitted effect of over 45% in size
Outline: (§5)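 Using 1536-well format, dye-containing HepG2 suspension was seeded, allowed 5 h at 37 C/5% CO2, dosed by pintool with compounds, positive and negative controls, and imaged for fluorescence across 40 h.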

[14] = qHTS RealTime-Glo MT Cell Viability Assay in HepG2 cells - 32 hour (AID 1224877); further: nearly all actives have a fitted effect of over 55% in size
Outline: as §1

[15] = A CellTox Green Cytotoxicity Assay to monitor cytotoxicity in HepG2 cells - 24 hour (AID 1224878); further: nearly all actives have a fitted effect of over 45% in size
Outline: as §5

[16] = A CellTox Green Cytotoxicity Assay to monitor cytotoxicity in HepG2 cells - 40 hour (AID 1224879); further: nearly all actives have a fitted effect of over 40% in size
Outline: as §5

[17] = qHTS RealTime-Glo MT Cell Viability Assay in HEK293 cells - 0 hour (AID 1224880)
Outline: (§6)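 Viable HEK293 cells reduce a cell-permeant prosubstrate; the product diffuses out and is consumed by NanoLuc in the medium to give light. Compounds went in after a 5 h incubation and plates were read over the treatment course.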

[18] = qHTS RealTime-Glo MT Cell Viability Assay in HEK293 cells - 40 hour (AID 1224874); conditions: RealTime-Glo luminescence; max response: active compounds read low; further: nearly all actives have a fitted effect of over 50% in size
Outline: as §6
On the % scale 0 is the no-effect control and ±100 the full control effect.

O=C(O)CCCCCCNC1c2ccccc2CCc2ccccc21
inactive: Potency [1] | Potency [2] | Potency [3] | Potency [4] | Potency [5] | Potency [6] | Potency [7] | Potency [8] | Potency [9] | Potency [10] | Potency [11] | Potency [12] | Potency [13] | Potency [14] | Potency [15] | Potency [16] | Potency [17]

CCCCC(CC)COC(=O)OOC(C)(C)C (stereo unspecified)
inactive: Potency [1] | Potency [2] | Potency [3] | Potency [4] | Potency [5] | Potency [6] | Potency [7] | Potency [9] | Potency [10] | max response [18] 0.0606% | Potency [12] | Potency [13] | Potency [14] | Potency [15] | Potency [16] | Potency [17]

[O-][Cl+3]([O-])([O-])O
inactive: Potency [1] | Potency [2] | Potency [3] | Potency [4] | Potency [5] | Potency [6] | Potency [7] | Potency [8] | Potency [9] | Potency [10] | Potency [11] | Potency [12] | Potency [14] | Potency [16] | Potency [17]

COc1ccc2c3c1O[C@H]1[C@H](O)CC[C@H]4[C@@H](C2)N(C)CC[C@@]341
inactive: Potency [1] | Potency [2] | Potency [3] | Potency [4] | Potency [5] | Potency [6] | Potency [7] | Potency [8] | Potency [9] | Potency [10] | Potency [11] | max response [18] -1.3% | Potency [12] | Potency [14] | Potency [16] | Potency [17]

O.O.O.O.O.O.O=S(=O)([O-])[O-].[Ni+2]
inactive: Potency [1] | Potency [2] | Potency [3] | Potency [4] | Potency [5] | Potency [6] | Potency [7] | Potency [9] | Potency [10] | Potency [11] | max response [18] -26.5% | Potency [12] | Potency [13] | Potency [14] | Potency [15] | Potency [16] | Potency [17]

CSC(=O)c1c(C(F)F)nc(C(F)(F)F)c(C(=O)SC)c1CC(C)C
inactive: Potency [1] | Potency [2] | Potency [3] | Potency [4] | Potency [5] | Potency [6] | Potency [7] | Potency [8] | Potency [9] | Potency [10] | Potency [11] | Potency [12] | Potency [13] | Potency [14] | Potency [15] | Potency [16] | Potency [17]

Cc1ccc(C)c2ccccc12
active: Potency [9] 38.9 µM
inactive: Potency [1] | Potency [2] | Potency [3] | Potency [4] | Potency [5] | Potency [6] | Potency [7] | Potency [8] | Potency [10] | Potency [11] | Potency [14] | Potency [15] | Potency [16] | Potency [17]

ClC(Cl)C(Cl)(Cl)Cl
inactive: Potency [1] | Potency [2] | Potency [3] | Potency [4] | Potency [5] | Potency [6] | Potency [7] | Potency [8] | Potency [9] | Potency [10] | Potency [11] | max response [18] 0.191% | Potency [12] | Potency [13] | Potency [14] | Potency [15] | Potency [16] | Potency [17]

CN1C2CCC(C)(C)C1CC(OC(=O)C(O)(c1cccs1)c1cccs1)C2 (stereo unspecified)
inactive: Potency [1] | Potency [2] | Potency [3] | Potency [4] | Potency [5] | Potency [6] | Potency [7] | Potency [8] | Potency [9] | Potency [10] | Potency [11] | max response [18] -25.3% | Potency [12] | Potency [13] | Potency [14] | Potency [15] | Potency [16] | Potency [17]

CC(Cc1ccccc1)N(C)Cc1ccco1 (stereo unspecified)
inactive: Potency [1] | Potency [2] | Potency [3] | Potency [4] | Potency [5] | Potency [6] | Potency [7] | Potency [8] | Potency [9] | Potency [10] | Potency [11] | max response [18] 0.354% | Potency [12] | Potency [13] | Potency [14] | Potency [15] | Potency [16] | Potency [17]

CC(=O)[O-].CC(=O)[O-].CC(=O)[O-].[Sb+3]
inactive: activity change, negative = cytotoxicity [1] -10.5% [at 2.72 µM] | activation (H2AX phosphorylation) [2] 1.32% [at 5.45 µM] | activation [3] -0.789% [at 2.67 µM] | activity change, negative = cytotoxicity [4] -1.46% [at 5.43 µM] | activity change, negative = cytotoxicity [5] -0.623% [at 2.72 µM] | activity change, negative = cytotoxic [6] 7.03% [at 2.72 µM] | cytotoxicity [7] -0.412% [at 2.72 µM] | cytotoxicity increase [9] 2.55% [at 2.72 µM] | activity change, negative = cytotoxicity [10] 1.77% [at 2.72 µM] | viability change, negative = cytotoxic [11] -4.57% [at 2.72 µM] | max response [18] 11.6% | activity change [12] 1.85% [at 2.72 µM, active compounds read high] | cytotoxicity increase [13] -16% [at 2.72 µM] | activity change, negative = cytotoxic [14] 8.41% [at 2.72 µM] | cytotoxicity [15] -19.2% [at 2.72 µM] | cytotoxicity increase [16] -22.4% [at 2.72 µM]

CCOP(=S)(OCC)Oc1cc(C)nc(N(CC)CC)n1
inactive: Potency [1] | Potency [2] | Potency [3] | Potency [4] | Potency [5] | Potency [6] | Potency [7] | Potency [8] | Potency [9] | Potency [10] | Potency [11] | max response [18] 2.8% | Potency [12] | Potency [13] | Potency [14] | Potency [15] | Potency [16] | Potency [17]

ClSC(Cl)(Cl)Cl
inactive: Potency [1] | Potency [2] | Potency [3] | Potency [4] | Potency [5] | Potency [6] | Potency [7] | Potency [8] | Potency [9] | Potency [10] | Potency [11] | max response [18] 0.633% | Potency [12] | Potency [14] | Potency [15] | Potency [16] | Potency [17]

CN/C(=N\[N+](=O)[O-])NCc1cnc(Cl)s1
inactive: Potency [1] | Potency [2] | Potency [3] | Potency [4] | Potency [5] | Potency [6] | Potency [7] | Potency [8] | Potency [9] | Potency [10] | Potency [11] | max response [18] -7.42% | Potency [12] | Potency [13] | Potency [14] | Potency [15] | Potency [16] | Potency [17]
